Four molecules from PubChem BioAssay (EPA / NIEHS) can be followed below.

Structures are written as SMILES. Active and inactive are the calls of the source. Rule for the calls: active = hit-call score of the fitted dose curve at least 0.9, where 1 is the maximum; inactive = score below 0.9.

Read-out in test [1]: Thrombomodulin, THBD (gene 7056)
In words: BSK_3C_Thrombomodulin: BioMAP Diversity Plus: 3C Assay for Thrombomodulin Biomarker Activity (AID 2283029). The settings on record: primary human endothelial cells (HUVEC); actives raise or lower the signal. The gist of the method: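 Read-out is ELISA of thrombomodulin on human umbilical vein endothelium 24 h after chemical dosing. Gain or loss of signal is scored relative to DMSO. Overt cytotoxicity is checked in parallel cultures by sulforhodamine B staining.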

Read-out in test [2]: Urokinase-type plasminogen activator receptor (uPAR), PLAUR (gene 5329)
Put plainly: BSK_4H_uPAR: BioMAP Diversity Plus: 4H Assay for Urokinase-type plasminogen activator receptor (uPAR) Biomarker Activity (AID 2283030). The note with it: primary human endothelial cells (HUVEC); actives raise or lower the signal. In outline:
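uPAR level read by ELISA on HUVEC cultures (BioMAP 4H) 24 h post-dosing, analyzed for gain or loss relative to DMSO. Parallel SRB staining assessed overt cytotoxicity.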

Read-out in test [3]: Vascular endothelial growth factor receptor 2 (Homo sapiens) (UniProt P35968)
Put plainly: BSK_4H_VEGFRII: BioMAP Diversity Plus: 4H Assay for Vascular endothelial growth factor receptor 2 (VEGFR2) Biomarker Activity (AID 2283031). The note with it: primary human endothelial cells (HUVEC); actives raise or lower the signal. The gist of the method: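 Measured by ELISA after 24 h of compound treatment: VEGFR2 on primary human umbilical vein endothelial cells, fitted in both directions relative to DMSO. Parallel cultures received SRB staining (560 nm) for overt cytotoxicity.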

Read-out in test [4]: Human Leukocyte Antigen - DR isotype (HLADR), HLA-DRA (gene 3122)
In words: BSK_BE3C_HLADR: BioMAP Diversity Plus: BE3C Assay for Human Leukocyte Antigen - DR isotype (HLADR) Biomarker Activity (AID 2283032). The settings on record: primary human bronchial epithelial cells; actives raise or lower the signal. In outline: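 ELISA read-out of HLA-DR on human lung bronchial epithelial primary cells, measured 24 h post-dosing. Both increases and decreases were scored relative to DMSO vehicle.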

Read-out in test [5]: Vascular cell adhesion molecule 1 (VCAM1), VCAM1 (gene 7412)
Put plainly: BSK_4H_VCAM1: BioMAP Diversity Plus: 4H Assay for Vascular cell adhesion molecule 1 (VCAM1) Biomarker Activity (AID 2283033).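 For outcome: cell-surface VCAM-1 protein measured by ELISA.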 The settings on record: primary human endothelial cells (HUVEC); actives raise or lower the signal. The gist of the method: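 ELISA read-out of VCAM-1 on human umbilical vein endothelium 24 hours after chemical dosing; gain or loss of signal was fitted relative to DMSO, with sulforhodamine B staining of parallel cultures flagging overt cytotoxicity.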

Read-out in test [6]: Monokine induced gamma interferon (MIG), CXCL9 (gene 4283)
In words: BSK_BE3C_MIG: BioMAP Diversity Plus: BE3C Assay for Monokine induced gamma interferon (MIG) Biomarker Activity (AID 2283035).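 For outcome: MIG protein measured by ELISA in BE3C cultures after 24 h of dosing.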 The settings on record: primary human bronchial epithelial cells; actives raise or lower the signal. In outline:
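ELISA read-out of MIG in human lung bronchial epithelial primary cultures, 24 h post-dosing. Bidirectional curve fit vs DMSO baseline.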

Read-out in test [7]: Transforming growth factor beta 1 (TGFb1), TGFB1 (gene 7040)
Put plainly: BSK_BE3C_TGFb1: BioMAP Diversity Plus: BE3C Assay for Transforming growth factor beta 1 (TGFb1) Biomarker Activity (AID 2283036;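 for outcome: TGF-b1 protein level measured by ELISA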). The settings on record: primary human bronchial epithelial cells; actives raise or lower the signal. The gist of the method: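 Primary human lung bronchial epithelial cells; compound exposure 24 h; TGF-b1 by ELISA; bidirectional fit, DMSO baseline. Parallel SRB total-protein staining for cytotoxicity.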

Read-out in test [8]: Plasminogen activator inhibitor-1 (PAI1), SERPINE1 (gene 5054)
In words: BSK_BE3C_PAI1: BioMAP Diversity Plus: BE3C Assay for Plasminogen activator inhibitor-1 (PAI1) Biomarker Activity (AID 2283037). The settings on record: primary human bronchial epithelial cells; actives raise or lower the signal. In outline: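 Primary human lung bronchial epithelial cells; chemical dosing; 24 h; PAI-1 measured by ELISA; bidirectional fit referenced to DMSO as negative control.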

Read-out in test [9]: urokinase plasminogen activator (uPA), PLAU (gene 5328)
Put plainly: BSK_BE3C_uPA: BioMAP Diversity Plus: BE3C Assay for urokinase plasminogen activator (uPA) Biomarker Activity (AID 2283038).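 For outcome: uPA protein level quantified by ELISA in cell cultures; uPA read one day after compound addition.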 The settings on record: primary human bronchial epithelial cells; actives raise or lower the signal. In outline:
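ELISA for uPA on human primary bronchial epithelial cultures 24 h post-treatment, gain or loss against DMSO. Parallel SRB staining (0.1% after 10% TCA fixation, 560 nm) assessed overt cytotoxicity.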

Read-out in test [10]: Urokinase-type plasminogen activator receptor (uPAR), PLAUR (gene 5329)
Put plainly: BSK_BE3C_uPAR: BioMAP Diversity Plus: BE3C Assay for Urokinase-type plasminogen activator receptor (uPAR) Biomarker Activity (AID 2283039).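 For outcome: uPAR protein level measured by ELISA on the cells; cells exposed to compound for one day before measurement.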 The note with it: primary human bronchial epithelial cells; actives raise or lower the signal. The gist of the method:
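Human bronchial epithelial primary cells; chemical exposure 24 h; uPAR by ELISA; bidirectional fit vs DMSO control.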

Read-out in test [11]: Interleukin-6 (IL6), IL6 (gene 3569)
Put plainly: BSK_CASM3C_IL6: BioMAP Diversity Plus: CASM3C Assay for Interleukin-6 (IL6) Biomarker Activity for (AID 2283040). The settings on record: primary human coronary artery smooth muscle cells; actives raise or lower the signal.

Read-out in test [12]: Tissue plasminogen activator (tPA), PLAT (gene 5327)
In words: BSK_BE3C_tPA: BioMAP Diversity Plus: BE3C Assay for Tissue plasminogen activator (tPA) Biomarker Activity (AID 2283041).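 For outcome: tPA level quantified by ELISA one day after compound addition.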 The settings on record: primary human bronchial epithelial cells; actives raise or lower the signal. The gist of the method:
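Primary human lung bronchial epithelial cultures receive test chemical; after 24 h, tPA is quantified by ELISA, and gain or loss of signal is fitted bidirectionally relative to DMSO baseline.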

Read-out in test [13]: Interleukin-8 (IL8), CXCL8 (gene 3576)
In words: BSK_CASM3C_IL8: BioMAP Diversity Plus: CASM3C Assay for Interleukin-8 (IL8) Biomarker Activity (AID 2283042).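 Note: IL-8 protein level quantified by ELISA.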 The note with it: primary human coronary artery smooth muscle cells; actives raise or lower the signal.

Read-out in test [14]: Human Leukocyte Antigen - DR isotype (HLADR), HLA-DRA (gene 3122)
Put plainly: BSK_CASM3C_HLADR: BioMAP Diversity Plus: CASM3C Assay for Human Leukocyte Antigen - DR isotype (HLADR) Biomarker Activity (AID 2283043).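 Note: cell-surface HLA-DR protein level quantified by ELISA.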 The settings on record: primary human coronary artery smooth muscle cells; actives raise or lower the signal.

Read-out in test [15]: Macrophage colony-stimulating factor (MCSF), CSF1 (gene 1435)
In words: BSK_CASM3C_MCSF: BioMAP Diversity Plus: CASM3C Assay for Macrophage colony-stimulating factor (MCSF) Biomarker Activity (AID 2283044).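 Note: M-CSF protein amount quantified by ELISA after 24 h exposure.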 The settings on record: primary human coronary artery smooth muscle cells; actives raise or lower the signal.

Read-out in test [16]: Low-density lipoprotein receptor (LDLR), LDLR (gene 3949)
In words: BSK_CASM3C_LDLR: BioMAP Diversity Plus: CASM3C Assay for Low-density lipoprotein receptor (LDLR) Biomarker Activity (AID 2283045).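 Note: LDLR protein level on the cell surface quantified by ELISA.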 The settings on record: primary human coronary artery smooth muscle cells; actives raise or lower the signal.

Read-out in test [17]: Monocyte Chemoattractant Protein-1 (MCP1), CCL2 (gene 6347)
In words: BSK_CASM3C_MCP1: BioMAP Diversity Plus: CASM3C Assay for Monocyte Chemoattractant Protein-1 (MCP1) Biomarker Activity (AID 2283046).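 Note: MCP-1 level quantified by ELISA 24 h after dosing.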 The note with it: primary human coronary artery smooth muscle cells; actives raise or lower the signal.

The nature of test [18]: BSK_CASM3C_Proliferation: Cell Proliferation Assessment in the BioMAP Diversity Plus: CASM3C Assay (AID 2283047).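 Note: sulforhodamine B total protein stain as relative cell number at 560 nm; sub-confluent cells exposed 48 h before staining; fitted both ways against DMSO so gain or loss of cell number.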 The settings on record: primary human coronary artery smooth muscle cells.
Read-out in test [19]: Monokine induced gamma interferon (MIG), CXCL9 (gene 4283)
Put plainly: BSK_CASM3C_MIG: BioMAP Diversity Plus: CASM3C Assay for Monokine induced gamma interferon (MIG) Biomarker Activity (AID 2283048).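 Note: MIG protein level measured by ELISA.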 The settings on record: primary human coronary artery smooth muscle cells; actives raise or lower the signal.

In general, AC50 refers to the midpoint of the concentration-response curve, whichever way the signal moves. For `COP(=S)(OC)Oc1cc(Cl)c(Cl)cc1Cl`, the outcome in [1], in [2], in [3], in [4], in test [6] and in test [7] was inactive. Also, the result in test [9], in test [10], in test [11], in test [12], in test [13] and in [16] was inactive. Moreover, the outcome in test [17] and in test [19] was inactive. In addition, the AC50 in test [5] was 24.9 µM (active); in test [8], 8.51 µM (active); in test [14] it was 20 µM (active); in [15] it was 3.97 µM (active); in [18] it was 29.3 µM (active).

For the molecule `CCN1CCC2(CC1)COc1cc3c(cc12)N(C(=O)c1ccc(-c2ccc(-c4nnc(C)o4)cc2C)cc1)CC3`, the outcome in [1], in [3] and in test [7] was inactive. Moreover, the concentration at half-maximal activity (AC50) was 18.7 µM (active) in [2]; 10.5 µM (active) in test [4]; 27.8 µM (active) in test [5]; 23.8 µM (active) in test [6]; 12.5 µM (active) in test [8]; 18.7 µM (active) in test [9]. For the same molecule, the AC50 in [10] was 18.7 µM (active); in test [11], 31.7 µM (active); in [12] it was 18.7 µM (active); in [13], 27.9 µM (active); in test [14], 15.3 µM (active); in [15] it was 27.4 µM (active). In addition, the AC50 in test [16] was 34.2 µM (active); in test [17], 28.5 µM (active); in test [18] it was 18.7 µM (active); in [19], 36 µM (active).

Turning to `O=[N+]([O-])c1ccc(O)c([N+](=O)[O-])c1`, the outcome in test [1], in test [2], in test [3], in test [4], in [5] and in test [6] was inactive. Moreover, the outcome in [7], in test [9], in test [10], in [11], in test [12] and in test [13] was inactive. For the same molecule, the result in test [14], in test [15], in [16], in test [17], in test [18] and in test [19] was inactive. Further, the AC50 in test [8] is 30.5 µM (active).

As for `CCCCCCCCc1ccc(O)cc1`, the AC50 in test [1] is 34.3 µM (active); in test [2] it was 37.2 µM (active); in test [4], 33 µM (active); in test [5], 33.2 µM (active); in test [6] it was 37.7 µM (active); in test [7] it was 30.5 µM (active). For the same molecule, the AC50 in [8] was 33.9 µM (active); in test [9], 32.7 µM (active); in test [10] it was 32.5 µM (active); in [11] it was 20.1 µM (active); in test [12] it was 25 µM (active); in [13], 30.1 µM (active). Moreover, the AC50 is 20.1 µM (active) in [14]; 31.9 µM (active) in test [15]; 20.1 µM (active) in [16]; 27.8 µM (active) in test [17]; 31.5 µM (active) in [18]; 31.2 µM (active) in [19].
